This passage reports Potency results from PubChem BioAssay (NCATS).

Each structure is given as a SMILES string. Records with an inconclusive call do not appear. Where a call stands in place of a potency, no number is given. Calls of active or inactive are those of the source. Calls follow the shape of the dose curve; as a rule, active = well fitted curve in the direction sought with a large enough effect; inconclusive = small, poorly fitted or top-dose-only effect, or another doubt; inactive = no such curve, though single readings can be large; an effect the other way counts as inactive or inconclusive.

In experiment [1] the target is Aldehyde dehydrogenase, mitochondrial (Homo sapiens) (UniProt P05091). Description: qHTS for Inhibitors of the Aldehyde Dehydrogenase Family (ALDH2) Primary screen (AID 2061308). Also: nearly all actives have a fitted effect of over 55% in size. To be noted: ALDH2 enzyme inhibition qHTS, 1536-well; series mostly up to 56 µM.
Experiment [2] deals with Retinaldehyde dehydrogenase 3 (Homo sapiens) (UniProt P47895). Description: qHTS for Inhibitors of the Aldehyde Dehydrogenase Family (ALDH1A3) Primary screen (AID 2061315). To be noted: ALDH inhibition qHTS; series mostly up to 56 µM.

Take `O=S(=O)(Nc1ccccc1)c1ccc(NCc2ccc(Br)cc2O)cc1`: the Potency entry in experiment [1] and in experiment [2] was “inactive” throughout.
Consider `CCN1CCN(C(c2ccc(Cl)cc2)c2ccc(Cl)cc2)CC1`, for which the Potency result in experiment [1] and in experiment [2] was “inactive” throughout.
As for `CCC1CN2CCC3(C(=O)Nc4cccc(O)c43)C2CC1/C(=C/OC)C(=O)OC` (configuration not stated), the Potency entry in experiment [1] and in experiment [2] was “inactive” throughout.
Take `C=C1C(=O)CC2OC2(C)CC2OC(=O)C(=C)C2C(O)C1OC(=O)/C(C)=C\C` (configuration not stated): the Potency result in experiment [1] and in experiment [2] was “inactive” each time.
With `Cc1cccc(NC(=O)N[C@H]2CN(C)c3ccccc3C(c3ccccc3)=N2)c1`, the Potency result in experiment [1] and in experiment [2] was “inactive” throughout.
For the compound `C=C1C[C@]2(O)[C@@]3(C)CCC(=O)C(C)(C)C3=C(O)C(=O)[C@@]2(C)[C@@H]2C(=O)O[C@@](C)(C(=O)OC)C(=O)[C@@]12C`, the Potency entry in experiment [1] and in experiment [2] was “inactive” in each case.
For `CCOC(=O)C1CCN(C(=O)C2(NC(=O)Nc3ccccc3Cl)CCCC2)CC1`, the Potency entry in experiment [1] and in experiment [2] was “inactive” throughout.
Take `C[C@H]1O[C@@H](O[C@H]2C[C@@H](O)[C@]3(CO)C4C(CC[C@]3(O)C2)[C@@]2(O)CC[C@H](C3=CC(=O)OC3)[C@@]2(C)C[C@H]4O)[C@@H](O)[C@@H](O)[C@H]1O` (some centres not stated): the Potency result in experiment [1] and in experiment [2] was “inactive” each time.
Consider `C/C=C(\C)C(=O)OC1CC2C(C)(C)OC(=O)CC(OC(C)=O)C2(C)C2CC(OC(=O)C(C)C)C3(C)C(c4ccoc4)CC4OC43C12C` (configuration not stated), for which the Potency entry in experiment [1] and in experiment [2] was “inactive” throughout.
For the compound `CC(=O)OC[C@]12C[C@H](OC(=O)CC(C)C)C(C)=C[C@H]1O[C@@H]1[C@H](O)[C@@H](O)[C@@]2(C)[C@]12CO2`, the Potency result in experiment [1] and in experiment [2] was “inactive” in each case.
In the case of `N#Cc1ccc(NC(=O)Nc2nnc(-c3ccncc3)s2)cc1Cl`, the Potency result in experiment [1] and in experiment [2] was “inactive” throughout.
